Experimental data reported in PubChem BioAssay (NCI).
Where “and” joins values, the source holds several entries; their conditions need not be identical. Equal values may be shown once. The panel holds about 83,000 compounds, 20% with a hit somewhere; the sample as a whole holds those more often.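 Percent growth is the endpoint: 0 to 100 indicates growth inhibition (40 means 60% inhibition), 0 means no net growth, and negative values indicate cell death.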 Calls of active or inactive are those of the source. How the source made its calls: active means growth percent below 10; inactive means the rest. Where a SMILES comes first, the peptide text is derived from it. The star is where a group is joined. Trt = c1ccc(C(c2ccccc2)(c2ccccc2)*)cc1; Cbz = O=C(OCc1ccccc1)*

Tests used:
Assay in all cases: NCI-60 one-dose screen, 48 h (100 = growth as untreated, 0 = no growth, -100 = all killed)
Details in all cases: 10 µM unless noted
DU-145 prostate = system: DU-145 prostate
K-562 leukemia = system: K-562 leukemia
MALME-3M melanoma = system: MALME-3M melanoma
MDA-MB-231 breast = system: MDA-MB-231 breast
RXF 393 renal = system: RXF 393 renal
SF-268 CNS = system: SF-268 CNS
SF-295 CNS = system: SF-295 CNS
SF-539 CNS = system: SF-539 CNS
UACC-257 melanoma = system: UACC-257 melanoma
M14 melanoma = system: M14 melanoma

Measured: growth

COc1ccccc1/C=C\C(=O)c1ccccc1
inactive: DU-145 prostate 94.7% | K-562 leukemia 13% | MALME-3M melanoma 78.9% | MDA-MB-231 breast 84.8% | RXF 393 renal 85.5% | SF-268 CNS 96.1% | SF-295 CNS 94.2% | SF-539 CNS 92.4% | UACC-257 melanoma 82.2% | M14 melanoma 78.5%

Cc1ccnc(NC(c2ccccc2)c2ccc3cccnc3c2O)c1 (stereo not given)
inactive: DU-145 prostate 47.8% | K-562 leukemia 21.4% | MALME-3M melanoma 62.4% | MDA-MB-231 breast 48.5% | RXF 393 renal 66.9% | SF-268 CNS 34.7% | SF-295 CNS 26% | SF-539 CNS 24.7% | UACC-257 melanoma 41.7% | M14 melanoma 36.8%

O=C(Nc1cccc(Br)c1)Oc1ccc(Cl)c2cccnc12
active: SF-539 CNS 9.36% [100 µM] | UACC-257 melanoma 7.32% [100 µM] | M14 melanoma 8.2% [100 µM]
inactive: DU-145 prostate 42.2% [100 µM] | K-562 leukemia 10.4% [100 µM] | MALME-3M melanoma 27% [100 µM] | MDA-MB-231 breast 20.1% [100 µM] | RXF 393 renal 51.6% [100 µM] | SF-268 CNS 16.4% [100 µM] | SF-295 CNS 12.1% [100 µM]

COC(=O)C(CSC(c1ccccc1)(c1ccccc1)c1ccccc1)NC(=O)C(CC(N)=O)NC(=O)OCc1ccccc1 (stereo not drawn) (Cbz-Asn-Cys(Trt)-OMe; configuration not given here)
inactive: DU-145 prostate 13.4% | K-562 leukemia 25.4% | MALME-3M melanoma 27.1% | MDA-MB-231 breast 12.5% | RXF 393 renal 34.1% | SF-268 CNS 18% | SF-295 CNS 20.1% | UACC-257 melanoma 59.1%
active: SF-539 CNS -22% | M14 melanoma -57.4%

O=C1C2=C(Nc3cc([N+](=O)[O-])ccc3N2)OC1c1c2ccccc2cc2ccccc12 (stereo not given)
inactive: DU-145 prostate 74.6% | K-562 leukemia 21.6% | MALME-3M melanoma 97.9% | MDA-MB-231 breast 65.8% | RXF 393 renal 65.1% | SF-268 CNS 33.2% | SF-295 CNS 57.5% | SF-539 CNS 58.8% | UACC-257 melanoma 74.4% | M14 melanoma 70.1%

O=C(/C=C/c1cccc(Cl)c1)c1ccccc1
inactive: DU-145 prostate 101% and 87.6% | K-562 leukemia 28.7% and 46.5% | MALME-3M melanoma 104% | MDA-MB-231 breast 105% and 89.2% | RXF 393 renal 85.4% | SF-268 CNS 99.9% and 98.4% | SF-295 CNS 93.9% and 95.8% | SF-539 CNS 105% and 97.9% | UACC-257 melanoma 100% and 94.4% | M14 melanoma 86.8% and 83%

CCC(CCCN(CC)CCc1ccccc1)OC(=O)c1cc(OC)c(OC)c(OC)c1 (stereo not given)
inactive: DU-145 prostate 104% | K-562 leukemia 76.4% | MALME-3M melanoma 98.9% | MDA-MB-231 breast 78.8% | RXF 393 renal 89.7% | SF-268 CNS 82.7% | SF-295 CNS 90.1% | SF-539 CNS 93.1% | UACC-257 melanoma 85.4% | M14 melanoma 90.1%

Nc1nc(N)c2c(ccc3c2ccn3Cc2cccc([N+](=O)[O-])c2)n1
active: DU-145 prostate -97% | MALME-3M melanoma -82.7% | MDA-MB-231 breast -87.9% | RXF 393 renal -83.6% | SF-268 CNS -78% | SF-295 CNS -93.3% | SF-539 CNS -96.7% | UACC-257 melanoma -78.9% | M14 melanoma -83.2%
inactive: K-562 leukemia 31.8%

C/C=C1\SC(=S)NC1=O
inactive: DU-145 prostate 110% | K-562 leukemia 117% | MALME-3M melanoma 92.9% | MDA-MB-231 breast 96.9% | RXF 393 renal 114% | SF-268 CNS 103% | SF-295 CNS 102% | SF-539 CNS 93.9% | UACC-257 melanoma 95% | M14 melanoma 97.5%

Cc1cc2nc(CS)[nH]c2cc1C
inactive: DU-145 prostate 93.9% | K-562 leukemia 76.8% | MALME-3M melanoma 95.7% | MDA-MB-231 breast 99% | RXF 393 renal 76.9% | SF-268 CNS 103% | SF-295 CNS 102% | SF-539 CNS 94.6% | UACC-257 melanoma 101% | M14 melanoma 89.9%

CCCCCCCCCCCCCCNCc1ccccc1
inactive: DU-145 prostate 81% | K-562 leukemia 23.8% | MALME-3M melanoma 92.6% | MDA-MB-231 breast 54.4% | RXF 393 renal 82.3% | SF-268 CNS 94.7% | SF-295 CNS 97.7% | SF-539 CNS 83.2% | UACC-257 melanoma 99.4% | M14 melanoma 81.8%

O=C(Nc1ccccc1)c1cc(Cl)ccc1O
inactive: DU-145 prostate 83.7% | K-562 leukemia 33.8% | MALME-3M melanoma 40.3% | MDA-MB-231 breast 70.6% | RXF 393 renal 79.9% | SF-268 CNS 66.5% | SF-295 CNS 73.1% | SF-539 CNS 53.2% | UACC-257 melanoma 14.9% | M14 melanoma 50.9%

CCN(CC)CC(C)(C)C(=O)/C=C/c1ccc(Cl)c(Cl)c1
inactive: SF-295 CNS 48.1%
active: DU-145 prostate -61.6% | K-562 leukemia 1.04% | MALME-3M melanoma -52.7% | MDA-MB-231 breast -48.8% | RXF 393 renal -81.9% | SF-268 CNS -0.0402% | SF-539 CNS -50.4% | UACC-257 melanoma -5.04% | M14 melanoma -43.5%

CNc1ccc(N)cc1
inactive: DU-145 prostate 121% | K-562 leukemia 135% | MALME-3M melanoma 98.1% | MDA-MB-231 breast 99% | RXF 393 renal 214% | SF-268 CNS 114% | SF-295 CNS 108% | SF-539 CNS 96.8% | UACC-257 melanoma 137% | M14 melanoma 112%

Cc1ccc2nc(C[n+]3ccc4ccccc4c3)ccc2c1
inactive: DU-145 prostate 76% | K-562 leukemia 44.2% | MALME-3M melanoma 61.2% | MDA-MB-231 breast 73.5% | RXF 393 renal 93.6% | SF-268 CNS 70.4% | SF-295 CNS 59% | SF-539 CNS 71.9% | UACC-257 melanoma 24.9% | M14 melanoma 45.8%

CN(C)C(=O)SC1=C(c2c(Cl)cccc2Cl)C(=O)c2ccccc21
inactive: MDA-MB-231 breast 80.6% | SF-268 CNS 13.3% | SF-295 CNS 103% | SF-539 CNS 91.1% | UACC-257 melanoma 48.8% | M14 melanoma 23.2%
active: DU-145 prostate -8.29% | K-562 leukemia -8.92% | MALME-3M melanoma -69.7% | RXF 393 renal -27.5%

CC(C)c1ccc2nc3ccc(C(=O)NCCN4CCN(c5ccccc5)CC4)cn3c(=O)c2c1
inactive: DU-145 prostate 80% | K-562 leukemia 45.1% | MALME-3M melanoma 48.3% | MDA-MB-231 breast 59.3% | SF-268 CNS 72.9% | SF-295 CNS 23.1% | SF-539 CNS 40.8% | UACC-257 melanoma 60.2% | M14 melanoma 63.8%
active: RXF 393 renal 3.14%

COc1ccc2nc3cc(Cl)ccc3c(NCCNc3c4ccc(Cl)cc4nc4ccc(OC)cc34)c2c1
active: DU-145 prostate -95.4% | K-562 leukemia -52.7% | MALME-3M melanoma -77.4% | MDA-MB-231 breast -78.9% | RXF 393 renal -93% | SF-268 CNS -82.6% | SF-295 CNS -93.2% | SF-539 CNS -85.5% | UACC-257 melanoma -89.6% | M14 melanoma -74.2%

CCOC(=O)/C(=C\c1ccc(-c2ccccc2)cc1)C(C)=O
inactive: DU-145 prostate 99.3% | K-562 leukemia 101% | MALME-3M melanoma 87.1% | MDA-MB-231 breast 112% | RXF 393 renal 95.6% | SF-268 CNS 91% | SF-295 CNS 102% | SF-539 CNS 98% | UACC-257 melanoma 120% | M14 melanoma 94.7%

COc1cc(/C=C/C(C)=O)ccc1O
inactive: DU-145 prostate 105% and 101% | K-562 leukemia 105% and 98.2% | MALME-3M melanoma 90.6% and 137% | MDA-MB-231 breast 96.4% and 111% | RXF 393 renal 100% and 121% | SF-268 CNS 90.3% and 99% | SF-295 CNS 107% and 114% | SF-539 CNS 86.1% and 93.9% | UACC-257 melanoma 106% and 109% | M14 melanoma 99.7% and 101%

Cn1c2c(c3ccccc31)CCN1C[C@@H]3CCCC[C@H]3C[C@@H]21
active: DU-145 prostate -49% | MALME-3M melanoma 3.28% | RXF 393 renal -24.4% | SF-295 CNS -30.1% | SF-539 CNS -1.74% | M14 melanoma -59.3%
inactive: K-562 leukemia 12.9% | MDA-MB-231 breast 28.5% | SF-268 CNS 16.1% | UACC-257 melanoma 55.4%

CCCCCCCCCCCCCCCCN(CC)CC
active: DU-145 prostate -48.4% | K-562 leukemia -73.5% | MALME-3M melanoma -90.3% | MDA-MB-231 breast -86.9% | RXF 393 renal -86.2% | SF-268 CNS -34.8% | SF-295 CNS -92.9% | SF-539 CNS -98.2% | UACC-257 melanoma -51.9% | M14 melanoma -16.9%

CC(=O)ON=C1C=CC(=C(C#N)c2ccccc2)C=C1
active: DU-145 prostate 1.67%
inactive: K-562 leukemia 28.1% | MALME-3M melanoma 83.3% | MDA-MB-231 breast 13.9% | RXF 393 renal 35.5% | SF-268 CNS 14.1% | SF-295 CNS 39.8% | SF-539 CNS 24.5% | UACC-257 melanoma 30.5% | M14 melanoma 22.2%

CCCCCCCCCCCCCCCCCCOP(=O)([O-])OC1CC[N+](C)(C)CC1
inactive: DU-145 prostate 54.2% and 25.3% | K-562 leukemia 30.3% and 20.7% | MALME-3M melanoma 69.7% and 16.3% | SF-268 CNS 38.9% and 13.7% | UACC-257 melanoma 45.4% and 19%
active: M14 melanoma -33.9% and -72.8%
11% (inactive) and -10.4% (active): MDA-MB-231 breast
19.5% (inactive) and 0.462% (active): SF-295 CNS
36.3% (inactive) and 4.21% (active): SF-539 CNS
-49% (active) and 41.2% (inactive): RXF 393 renal

CCCCCC(CCCCC)C(=O)O
inactive: DU-145 prostate 119% | K-562 leukemia 99.8% | MALME-3M melanoma 119% | MDA-MB-231 breast 105% | RXF 393 renal 135% | SF-268 CNS 104% | SF-295 CNS 108% | SF-539 CNS 104% | UACC-257 melanoma 116% | M14 melanoma 112%

CN(C)CCOc1ccc2c(c1)C(=O)/C(=C\c1ncc([N+](=O)[O-])n1C)C2
active: DU-145 prostate -37.8% | K-562 leukemia -39.7% | MALME-3M melanoma -72.7% | MDA-MB-231 breast -21.1% | RXF 393 renal -60.5% | SF-268 CNS -44.4% | SF-295 CNS -12.7% | SF-539 CNS -73.2% | UACC-257 melanoma -38.6% | M14 melanoma -67.2%
